The antibiotic and cytotoxicity screens of Wong et al. (2023)
In all, about 39,000 compounds went through this assay and about 1,500 (3.8%) were called active. Only a selection was taken, and actives are over-represented in it overall.

Each molecule was assayed on HSkMC (human skeletal muscle cells) (assay: cytotoxicity call (relative viability < 0.9)). Details: 10 µM.

Question: For `CC1=Nc2ccccc2NC(C)(C)C1`, which cytotoxicity call is on record?
Answer: Its cytotoxicity call is “inactive”.

Question: How did the cytotoxicity call turn out when `Cc1ccc(S(=O)(=O)N(C)C[C@H]2Oc3ccc(NC(=O)CCCN(C)C)cc3CC(=O)N([C@@H](C)CO)C[C@@H]2C)cc1` was run?
Answer: The cytotoxicity call was “inactive”.

Question: `C[C@@H]1CN([C@@H](C)CO)C(=O)Cc2cc(NC(=O)Nc3ccc4c(c3)OCO4)ccc2O[C@@H]1CN(C)Cc1ccc(Cl)c(Cl)c1` was tested. Which cytotoxicity call did it give?
Answer: Its cytotoxicity call is “inactive”.

Question: Which cytotoxicity call does the source give for `C[C@@H]1CN([C@@H](C)CO)S(=O)(=O)c2ccc(/C=C/c3ccccc3)cc2O[C@@H]1CN(C)C(=O)Nc1cc(F)ccc1F` here?
Answer: Its cytotoxicity call is “inactive”.

Question: For `C[C@H](CO)N1C[C@H](C)[C@H](CN(C)Cc2ccc(Cl)c(Cl)c2)Oc2ccc(NC(=O)Nc3ccc4c(c3)OCO4)cc2C1=O`, which cytotoxicity call is on record?
Answer: The cytotoxicity call was “inactive”.

Question: How did the cytotoxicity call turn out when `COc1ccc(S(=O)(=O)Nc2ccc3c(c2)C(=O)N([C@H](C)CO)C[C@H](C)[C@H](CN(C)S(C)(=O)=O)OCCCC[C@@H](C)O3)cc1` was run?
Answer: The cytotoxicity call was “inactive”.

Question: `C[C@@H]1CN([C@@H](C)CO)C(=O)Cc2cc(NC(=O)Nc3ccc(F)cc3)ccc2O[C@@H]1CN(C)C(=O)Nc1ccc(C(F)(F)F)cc1` was tested. Which cytotoxicity call did it give?
Answer: Its cytotoxicity call is “inactive”.

Question: With `C[C@H]1CN([C@@H](C)CO)C(=O)Cc2cc(NC(=O)Nc3ccccc3)ccc2O[C@H]1CN(C)Cc1ccc(-c2ccccc2)cc1` as the molecule, how does the cytotoxicity call read?
Answer: Its cytotoxicity call is “inactive”.

Question: `Cc1ccc(S(=O)(=O)N(C)C[C@@H]2Oc3ccc(NC(=O)Nc4ccc(C(F)(F)F)cc4)cc3CC(=O)N([C@H](C)CO)C[C@@H]2C)cc1` was tested. Which cytotoxicity call did it give?
Answer: The cytotoxicity call was “active”.

Question: Which cytotoxicity call does the source give for `COc1ccc(S(=O)(=O)N(C)C[C@@H]2OCCCC[C@@H](C)Oc3ccc(NC(=O)Nc4ccccc4)cc3C(=O)N([C@@H](C)CO)C[C@H]2C)cc1` here?
Answer: Its cytotoxicity call is “inactive”.

Question: With `C[C@@H]1CN([C@@H](C)CO)C(=O)c2cc(NS(=O)(=O)c3ccc(Cl)cc3)ccc2O[C@@H](C)CCCCO[C@@H]1CN(C)C(=O)Nc1ccc(C(F)(F)F)cc1` as the molecule, how does the cytotoxicity call read?
Answer: The cytotoxicity call was “inactive”.

Question: With `O=C(C[C@@H]1C[C@H]2c3cc(NS(=O)(=O)c4ccc(F)cc4)ccc3O[C@H]2[C@H](CO)O1)NCc1ccccn1` as the molecule, how does the cytotoxicity call read?
Answer: Its cytotoxicity call is “inactive”.

Question: For `C[C@H](CO)N1C[C@H](C)[C@@H](CN(C)S(=O)(=O)c2ccc(Cl)cc2)Oc2c(NC(=O)Nc3ccc(C(F)(F)F)cc3)cccc2C1=O`, which cytotoxicity call is on record?
Answer: Its cytotoxicity call is “inactive”.

Question: Which cytotoxicity call does the source give for `O=C(C[C@H]1C[C@@H]2c3cc(NC(=O)NC4CCCC4)ccc3O[C@@H]2[C@@H](CO)O1)NCc1ccc(-c2ccccc2)cc1` here?
Answer: Its cytotoxicity call is “active”.

Question: `Cc1noc(C)c1S(=O)(=O)Nc1ccc2c(c1)C(=O)N([C@@H](C)CO)C[C@@H](C)[C@@H](CN(C)Cc1ccc(C(F)(F)F)cc1)OCCCC[C@@H](C)O2` was tested. Which cytotoxicity call did it give?
Answer: The cytotoxicity call was “inactive”.

Question: Which cytotoxicity call does the source give for `Cc1ccc(S(=O)(=O)Nc2ccc3c(c2)C(=O)N([C@H](C)CO)C[C@H](C)[C@@H](CN(C)C(=O)Cc2ccccc2)OCCCC[C@@H](C)O3)cc1` here?
Answer: Its cytotoxicity call is “inactive”.

Question: How did the cytotoxicity call turn out when `COc1ccc(NC(=O)Nc2ccc3c(c2)C(=O)N([C@H](C)CO)C[C@H](C)[C@H](CN(C)S(=O)(=O)c2c(C)noc2C)OCCCC[C@@H](C)O3)cc1` was run?
Answer: Its cytotoxicity call is “inactive”.

Question: `C[C@H](CO)N1C[C@H](C)[C@H](CN(C)Cc2ccc(Cl)c(Cl)c2)Oc2ccc(NC(=O)NC3CCCCC3)cc2CC1=O` was tested. Which cytotoxicity call did it give?
Answer: Its cytotoxicity call is “inactive”.

Question: With `COc1ccc(CN(C)C[C@@H]2OCCCC[C@H](C)Oc3ccc(NC(=O)Nc4ccc(C(F)(F)F)cc4)cc3C(=O)N([C@@H](C)CO)C[C@@H]2C)cc1` as the molecule, how does the cytotoxicity call read?
Answer: The cytotoxicity call was “active”.

Question: `C[C@H]1CN([C@@H](C)CO)C(=O)c2cccc(NS(=O)(=O)c3ccc(Cl)cc3)c2O[C@@H]1CN(C)Cc1ccc(-c2ccccc2)cc1` was tested. Which cytotoxicity call did it give?
Answer: Its cytotoxicity call is “inactive”.

Question: Which cytotoxicity call does the source give for `C[C@H](CO)N1C[C@H](C)[C@H](CN(C)Cc2ccc(C(F)(F)F)cc2)Oc2ccc(NC(=O)Nc3ccc(F)cc3)cc2CC1=O` here?
Answer: Its cytotoxicity call is “active”.

Question: `CCN(CC)CCN(Cc1ccc(-c2ccc(C(F)(F)F)cc2)cc1)C(=O)Cn1c(SCc2ccc(F)cc2)nc(=O)c2c1CCC2` was tested. Which cytotoxicity call did it give?
Answer: Its cytotoxicity call is “active”.

Question: For `COc1ccc(NC(=O)Nc2cccc3c2O[C@@H](CN(C)Cc2ccc(C(F)(F)F)cc2)[C@@H](C)CN([C@H](C)CO)C3=O)cc1`, which cytotoxicity call is on record?
Answer: Its cytotoxicity call is “inactive”.

Question: `O=C(C[C@@H]1CC=CCC[C@H](Cc2ccc(F)cc2)C(=O)OC[C@@H](Cc2c[nH]c3ccccc23)NC1=O)N[C@@H](CO)Cc1ccccc1` was tested. Which cytotoxicity call did it give?
Answer: The cytotoxicity call was “inactive”.

Question: For `C[C@H]1CN([C@@H](C)CO)C(=O)CCCn2cc(nn2)CO[C@@H]1CN(C)C(=O)c1ccc(N2CCN(C)CC2)cc1`, which cytotoxicity call is on record?
Answer: The cytotoxicity call was “inactive”.

Question: `Cc1cc(-c2ccc(NN=C3C=Cc4c(S(=O)(=O)O)cc(S(=O)(=O)O)c(N)c4C3=O)c(C)c2)ccc1NN=C1C=Cc2c(S(=O)(=O)O)cc(S(=O)(=O)O)c(N)c2C1=O` was tested. Which cytotoxicity call did it give?
Answer: The cytotoxicity call was “inactive”.

Question: For `C[C@@H]1CCCCO[C@@H](CN(C)C(=O)C2CCCCC2)[C@H](C)CN([C@@H](C)CO)C(=O)c2cc(NC(=O)Nc3ccc(C(F)(F)F)cc3)ccc2O1`, which cytotoxicity call is on record?
Answer: Its cytotoxicity call is “inactive”.

Question: For `Cc1ccc(S(=O)(=O)Nc2ccc3c(c2)C(=O)N([C@@H](C)CO)C[C@H](C)[C@@H](CN(C)C(=O)Nc2ccc(F)cc2)OCCCC[C@@H](C)O3)cc1`, which cytotoxicity call is on record?
Answer: The cytotoxicity call was “inactive”.

Question: How did the cytotoxicity call turn out when `C[C@H]1CCCCO[C@H](CN(C)CC2CC2)[C@@H](C)CN([C@@H](C)CO)C(=O)c2cc(NC(=O)c3ccccc3)ccc2O1` was run?
Answer: Its cytotoxicity call is “inactive”.

Question: Which cytotoxicity call does the source give for `COc1ccc(CN(C)C[C@@H]2OCCCC[C@@H](C)Oc3ccc(NC(=O)c4ccncc4)cc3C(=O)N([C@@H](C)CO)C[C@@H]2C)cc1` here?
Answer: The cytotoxicity call was “inactive”.

Question: How did the cytotoxicity call turn out when `Cc1noc(C)c1S(=O)(=O)N(C)C[C@H]1Oc2ccc(NC(=O)C3CC3)cc2CC(=O)N([C@H](C)CO)C[C@H]1C` was run?
Answer: Its cytotoxicity call is “inactive”.

Question: For `COc1cccc2c1C(=O)c1c(O)c3c(c(O)c1C2=O)C[C@@](O)(C(=O)CO)C[C@@H]3O[C@H]1C[C@H](N)[C@@H](O)[C@H](C)O1`, which cytotoxicity call is on record?
Answer: Its cytotoxicity call is “inactive”.

Question: For `C[C@H]1CN([C@@H](C)CO)C(=O)c2cccc(NC(=O)CCCCCC(=O)Nc3ccccc3N)c2O[C@@H]1CN(C)C(=O)Nc1ccccc1`, which cytotoxicity call is on record?
Answer: Its cytotoxicity call is “inactive”.

Question: `Cc1noc(C)c1S(=O)(=O)Nc1ccc2c(c1)C(=O)N([C@@H](C)CO)C[C@@H](C)[C@H](CN(C)Cc1ccc(C(F)(F)F)cc1)OCCCC[C@H](C)O2` was tested. Which cytotoxicity call did it give?
Answer: The cytotoxicity call was “inactive”.

Question: Which cytotoxicity call does the source give for `O=C1[C@H]2C=NN[C@@H]2C(=O)N1Cc1ccccc1` here?
Answer: The cytotoxicity call was “inactive”.

Question: With `C[C@@H]1CN([C@H](C)CO)C(=O)c2cc(NC(=O)c3ccccc3)ccc2O[C@@H](C)CCCCO[C@H]1CN(C)Cc1ccc(Cl)c(Cl)c1` as the molecule, how does the cytotoxicity call read?
Answer: Its cytotoxicity call is “inactive”.

Question: With `O=C(Nc1cccc2cccnc12)[C@H]1[C@@H](c2ccc(Br)cc2)CC(=O)N1C(=O)OCc1ccccc1` as the molecule, how does the cytotoxicity call read?
Answer: The cytotoxicity call was “inactive”.

Question: How did the cytotoxicity call turn out when `C[C@@H]1CN([C@H](C)CO)C(=O)c2cccc(NC(=O)Nc3ccc(C(F)(F)F)cc3)c2O[C@@H]1CN(C)C(=O)NC1CCCCC1` was run?
Answer: Its cytotoxicity call is “active”.

Question: Which cytotoxicity call does the source give for `CCS(=O)(=O)N1C[C@]2(CN(C2)C(=O)Nc2ccc3c(c2)OCO3)c2c(n(c3cc(ccc23)OC)C)[C@H]1CO` here?
Answer: Its cytotoxicity call is “inactive”.
